# MEKK3 PB1 HTS – modulators (inhibitors or enhancers) of MEK5 binding to human MEKK3 PB1 domain. Q99759. bead-based flow cytometry, Alexa488-MEK5 binding to MEKK3; actives lie on both sides; 0 = blocked by unlabeled MEK5, 100 = vehicle. binding response (% of control), % at 10 µM. 1.4% of 290,000 active. AID 1529;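 active = binding response more than 3 SD above or below the average of its plate-row segment, actives on both sides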;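 note: Alexa488 bead fluorescence after subtracting the streptavidin-only scavenger bead signal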
# GRK2 inh – blocks RNA aptamer binding to human GRK2. P25098. inhibition of aptamer binding, % at 10 µM. bead flow cytometry, FAM-aptamer displacement from GRK2. 0.59% of 330,000 active;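 active = inhibition of aptamer binding above 40%, roughly 3 SD of noise, on plates passing a quality check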;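 note: median bead fluorescence of bound FAM aptamer so fluorescent compounds give negative values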
# Target sequence (P25098 whole entry, looked up): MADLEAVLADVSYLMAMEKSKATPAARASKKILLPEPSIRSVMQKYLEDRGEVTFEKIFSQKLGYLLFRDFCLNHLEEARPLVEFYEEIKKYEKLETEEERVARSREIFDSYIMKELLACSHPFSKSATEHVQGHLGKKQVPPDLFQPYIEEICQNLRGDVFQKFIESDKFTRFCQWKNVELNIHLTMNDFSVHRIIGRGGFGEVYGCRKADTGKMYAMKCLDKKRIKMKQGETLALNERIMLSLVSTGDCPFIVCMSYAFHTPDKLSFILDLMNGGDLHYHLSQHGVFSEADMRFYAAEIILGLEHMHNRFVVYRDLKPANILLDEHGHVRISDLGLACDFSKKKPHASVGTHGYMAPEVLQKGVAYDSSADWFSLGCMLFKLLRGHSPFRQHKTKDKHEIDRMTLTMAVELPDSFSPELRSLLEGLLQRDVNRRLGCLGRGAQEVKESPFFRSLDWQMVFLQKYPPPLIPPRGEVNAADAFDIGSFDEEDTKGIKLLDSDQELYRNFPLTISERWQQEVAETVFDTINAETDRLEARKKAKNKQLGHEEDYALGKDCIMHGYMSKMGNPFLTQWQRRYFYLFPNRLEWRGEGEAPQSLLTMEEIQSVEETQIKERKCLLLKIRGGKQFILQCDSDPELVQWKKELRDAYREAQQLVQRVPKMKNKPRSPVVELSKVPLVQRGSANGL
# MEKK2wt PB1 HTS – raises or lowers MEK5 binding to wildtype human MEKK2 PB1 domain; 1.1% of 290,000 active; binding response (% of control), % at 10 µM; AID 1531; bead flow cytometry, Alexa488-MEK5 binding to MEKK2 WT; actives lie on both sides; Q9Y2U5; in the data active = binding response below about 67% or above about 130%
# MEKK2 mut-MEK5 – signal of MEK5 binding to mutant human MEKK2 PB1 domain | 0.35% of 290,000 active | bead flow cytometry, Alexa488-MEK5 binding to MEKK2 mutant | percent response, % at 10 µM; in the data active = percent response above about 24%, passing the limit was not always enough
# MEKK2wt confirm – raises or lowers MEK5 binding to wildtype human MEKK2, retest; shares compounds with MEKK3 PB1 HTS; bead flow cytometry, Alexa488-MEK5 binding to MEKK2 WT; actives lie on both sides; binding response (% of control), % at 10 µM; 2.4% of 5,900 active; in the data active = binding response below about 16% or above about 210%; inactive = in between
# MEKK2mut-MEK5 – signal of MEK5 binding to mutant human MEKK2, retest. shares compounds with MEKK3 PB1 HTS. bead flow cytometry, Alexa488-MEK5 binding to MEKK2 mutant. percent response, % at 10 µM. 2% of 5,900 active. AID 1893; in the data active = percent response mostly above about 71%, no sharp cut-off; inactive = mostly below about 38%;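 note: higher means compound restores mutant binding toward wildtype level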
# MEKK3-MEK5 inh – confirmation of inhibitors of MEK5 binding to human MEKK3 | shares compounds with MEKK3 PB1 HTS | bead flow cytometry, Alexa488-MEK5 binding to MEKK3; stronger effect = lower value | binding response (% of control), % at 10 µM | 1.8% of 5,900 active | AID 1894;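 active = binding response below 72% of control, or above a set upper limit, though filed actives all read lower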;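 note: 100% = DMSO only wells and 0% = binding blocked by excess unlabeled MEK5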
# An asterisk follows results filed as active; . = no result given; ! = a repeat was not active; [ ] = dose if it differs, or a comment. This is a sample that favours compounds with a hit; in the whole collection about 2.5% have one here.
SMILES,MEKK3 PB1 HTS,GRK2 inh,MEKK2wt PB1 HTS,MEKK2 mut-MEK5,MEKK2wt confirm,MEKK2mut-MEK5,MEKK3-MEK5 inh
O=c1[nH]c(=O)n(-c2cccc3ccccc23)c(O)c1/C=N/N1CCCCC1c1cccnc1 (stereo not drawn),134*,2,106,0,102,-2,102
O=C1NC(=O)N(c2ccccc2)C(=O)/C1=C\c1ccc([N+](=O)[O-])o1,93,93*,91,-4,.,.,.
Cc1ccccc1N1C(=O)/C(=C/c2ccco2)C(=O)NC1=S,82*[inhibitor],100*,80,-17,.,.,.
COc1ccc2c3c([nH]c2c1)C(C)NCC3 (stereo not drawn),94,0,1.0*,48,.,.,.
CN1c2ccc([N+](=O)[O-])cc2CC2(C(=O)NC(=O)NC2=O)C1c1ccccc1 (stereo not drawn),134*,0,104,3,96,-1,99
C=CCn1c(O)c(C=NCCN(C)C)c(=O)[nH]c1=O,.,1,.,.,.,.,.
CC(NCc1cccc(Cl)c1Cl)C(O)c1ccccc1 (stereo not drawn),102,0,43*[inhibitor],5,103,2,104
C[C@]12CCC3C(CC[C@H]4C[C@@H](O)CC[C@]34C)C1CC[C@@H]2N (stereo partly drawn),.,7,.,.,.,.,.
Cn1cccc1/C=C1/C(=O)NC(=O)N(Cc2ccc(F)cc2)C1=O,101,0,93,0,.,.,.
COc1ccc(C2(C#N)CCN(C)CC2)cc1,92,1,94,-3,.,.,.
COc1cccc(NP(=O)(Oc2ccccc2Cl)Oc2ccccc2Cl)c1,137*,0,109,1,101,-7,104
O=C(CN1CC=C(c2ccccc2)CC1)NC(=O)NC1CCCCC1,103,0,103,8,.,.,.
COC(=O)C1=CO[C@@H](C)[C@@H]2CN3CC[C@]4(C(=O)Nc5ccccc54)[C@@H]3C[C@H]12,138*,3,98,19,.,.,.
C=CCN1C(=O)/C(=C/c2cc(C)n(-c3ccccn3)c2C)C(=O)NC1=S,94,3,61*[inhibitor],-2,96,-2,100
CC/C(=C\C=C\[C@@H]1C=C[C@@H]2CCC[C@H]2[C@@H]1C(=O)c1ccc[nH]1)[C@@H]1O[C@@H]([C@@H](C)C(=O)O)CC[C@@H]1C,81,3,87,-2,.,.,.
CN(C)C1(c2nnnn2CCOC(=O)Nc2ccc(Cl)cc2)CCCCC1,100,1,98,3,.,.,.
COc1ccc2[nH]c3c(c2c1)CCNC3C (stereo not drawn),103,3,111,6,.,.,.
Cc1cc2c(C(C)C)c(O)c(O)c(C=O)c2c(O)c1-c1c(C)cc2c(C(C)C)c(O)c(O)c(C=O)c2c1O,42*![inhibitor],.,58*[inhibitor],-5,.,.,.
Cc1ccc(CN2C(=O)NC(=O)C3(Cc4c(nc5ccccn5c4=O)N4CCCCCC43)C2=O)cc1 (stereo not drawn),68,3,71,-18,.,.,.
O=C(NC1CCCCC1)[C@@H]1CC=C[C@@H]2CCN(Cc3ccccc3)C(=O)[C@@H]21,101,2,99,2,.,.,.
CCC1C(c2ccccc2)NC(c2ccccc2)CC1(O)c1ccc(F)cc1 (stereo not drawn),107,1,152*,43,122,17,108
CN1CCN(c2cc(N3CCCC3)c([N+](=O)[O-])cc2F)CC1,105,4,111,6,.,.,.
CCN(CC)CCCN=Cc1c(O)n(-c2cccc(C)c2C)c(=O)[nH]c1=O,93,0,92,-20,.,.,.
COc1cc2c3cc1Oc1cc(ccc1O)C[C@@H]1c4c(cc(OC)c(O)c4Oc4ccc(cc4)C[C@H]3N(C)CC2)CCN1C,107,0,134*,10,118,8,97
c1ccc(CC(NCc2ccco2)c2ccccc2)cc1 (stereo not drawn),129*,0,112,0,103,6,103
SMILES,MEKK3 PB1 HTS,GRK2 inh,MEKK2wt PB1 HTS,MEKK2 mut-MEK5,MEKK2wt confirm,MEKK2mut-MEK5,MEKK3-MEK5 inh
O=C(c1cccn2c(=O)c3ccccc3nc12)N1CCC2(CC1)OCCO2,93,4,92,-11,.,.,.
COc1cc(OC)c(OC)cc1CNCCc1cccc(F)c1,104,0,103,10,.,.,.
CCCCn1c(NC(=O)c2ccc(Br)o2)c(C(=O)OCC)c2nc3ccccc3nc21,101,78*,93,-1,.,.,.
CCCCCCN1CCN(c2ccc(Cl)cc2)CC1,81,0,89,-9,.,.,.
CN1CC[C@]2(c3cccc(O)c3)Cc3nc4ccccc4cc3C[C@H]2C1,62*![inhibitor],.,114,3,.,.,.
ClCCN1CCN(c2ccnc3cc(Cl)ccc23)CC1,107,0,154*,20,112,9,104
CN1C(=O)NC(=O)/C(=C/c2ccc([N+](=O)[O-])o2)C1=O,91,0,79,1,.,.,.
CCC(C)NC(=O)c1c(N)n(CC2CCCO2)c2nc3ccccc3nc12 (stereo not drawn),82*[inhibitor],5,86,-3,100,-2,102
CC1=NN(c2ccccc2)C(=O)C1/C=C1/C(=O)NC(=O)N(c2cccc(C)c2)C1=O (stereo not drawn),100,.,104,11,.,.,.
COc1ccccc1CNCCc1ccc(F)cc1,100,3,99,11,.,.,.
Oc1ccc2c3c1OC1C(O)CC[C@@]4(O)[C@@H](C2)N(CC2CCC2)CC[C@]314 (stereo partly drawn),70,0,53*![inhibitor],-1,115,9,108
CC(C)COc1ccc(C2(C#N)CC[N+](C)(C)CC2)cc1,80*[inhibitor],0,85,-17,100,2,101
Cc1cc(C=C2C(=O)N(C)C(=S)N(C)C2=O)c(C)n1C1CCCC1,84,8,55*[inhibitor],-13,98,-1,101
CN(C)[C@@H]1C(=O)C(C(N)=O)=C(O)[C@@]2(O)C(=O)C3=C(O)c4c(O)cccc4[C@@](C)(O)[C@H]3C[C@@H]12,91,42*,85,-5,.,.,.
O=C(Nc1cccc(Cl)c1)OC1CN2CCC1CC2 (stereo not drawn),110,3,147*,27,125,8,98
COc1ccc(CNCCc2c(C)[nH]c3ccc(OC(F)(F)F)cc23)c(OC)c1,95,0,139*,19,144,18,104
C[N+]1(C)C2CCC1CC(OC(=O)C(CO)c1ccccc1)C2 (stereo not drawn),93,0,101,5,.,.,.
O=P(C(=Nc1ccc(Cl)cc1)N1CCOCC1)(N1CCOCC1)N1CCOCC1,94,0,97,0,.,.,.
O=C(Nc1ccc(Cl)cc1)OC1CN2CCC1CC2 (stereo not drawn),86,0,93,-8,.,.,.
